PubChem BioAssay (Tox21)
Results filed as inconclusive are left out. The source made the active and inactive calls. Unless noted, the call rests on the fitted dose curve.

How the values were obtained:
[1] = Nuclear factor erythroid 2-related factor 2/antioxidant responsive element (Nrf2/ARE) small molecule agonists: qHTS cell viability counter screen in human keratinocytes (AID 1919968; active means well fitted curve in the direction sought with a large enough effect in the repeat runs; an effect the other way counts as inactive or inconclusive; further: nearly all actives have a fitted effect of over 55% in size)
How it was run: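 Measured as CellTiter-Fluor fluorescence, this readout tracks cytotoxicity in the same wells as the ARE-luciferase screen. HaCaT reporter cells (1,500/well) received compounds after a 5 h pre-incubation and were exposed for 23 h.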

[2] = Nuclear factor erythroid 2-related factor 2/antioxidant responsive element (Nrf2/ARE) small molecule agonists: luciferase reporter gene qHTS assay in human keratinocytes (AID 1919969); further: nearly all actives have a fitted effect of over 35% in size; further: potency means the concentration at half of the fitted maximal effect
[3] = target: Gonadotropin-releasing hormone receptor (Homo sapiens) (UniProt P30968); test: Human gonadotropin-releasing hormone receptor (GnRHR) small molecule agonists, calcium flux assay in GnRHR-HEK293 cells (AID 1920063); further: nearly all actives have a fitted effect of over 35% in size
How it was run: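 Fluorescence kinetics (480 nm excitation, 540 nm emission; 3 min, 1 s steps) report calcium mobilisation in human GnRHR-HEK293 cells in agonist mode. Dye incubation: 1 h, 37 C.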

[4] = target: KiSS-1 receptor (Homo sapiens) (UniProt Q969F8); test: Human kisspeptin (KISS1R) small molecule agonists, calcium flux assay in KISS1R-HEK293 cells (AID 1920064; active means well fitted curve in the direction sought with a large enough effect in the repeat runs; an effect the other way counts as inactive or inconclusive)
How it was run: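 Measures KISS1R agonism through calcium-sensitive dye fluorescence in stably transfected HEK293 cells, read for 3 min after pin-tool compound delivery; 15-point titrations in triplicate.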

[5] = G protein-coupled receptor (GPCR) small molecule agonists, calcium flux assay: HEK293 wild type cell line counter screen (AID 1920065)
How it was run: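 Readout: fluorescence at 480 nm excitation/540 nm emission, sampled at 1 s intervals for 3 min. Cells had been cultured 18 h, then dye-loaded 1 h at 37 C before compound or ATP addition.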

[6] = p53 small molecule agonists, cell-based qHTS assay with human liver microsomes (AID 1963577)
How it was run: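 Fluorescence of the beta-lactamase reporter in p53RE-bla cells, detected with LiveBLAzer substrate (2 h, room temperature, dark), served as the read-out after 16 h compound exposure at 37 C with human liver microsomes and NADPH, each 0.5 mg/mL final.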

[7] = p53 small molecule agonists, cell-based qHTS assay with rat liver microsomes (AID 1963578)
How it was run: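 Cells carrying a p53 response element–beta-lactamase reporter were plated and rested 5 h, then dosed with compound in DMSO plus rat liver microsomes and NADPH, each at 0.5 mg/mL final. After 16 h at 37 C, LiveBLAzer substrate was added for 2 h.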

[8] = p53 small molecule agonists, cell-based qHTS assay with human liver microsomes: qHTS cell viability counter screen (AID 1963579); further: nearly all actives have a fitted effect of over 45% in size
How it was run: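 Cytotoxicity counter screen: p53RE-bla, 4,000 cells/well; 5 h settle, 37 C/5% CO2; cpd + HLM 0.5 mg/mL + NADPH 0.5 mg/mL (final); 16 h, 37 C; CellTiter-Glo, 30 min RT, luminescence.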

[9] = p53 small molecule agonists, cell-based qHTS assay with rat liver microsomes: qHTS cell viability counter screen (AID 1963580); further: nearly all actives have a fitted effect of over 45% in size
How it was run: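 p53RE-bla HCT-116 cells were exposed 16 h at 37 C to compounds with rat liver microsomes (0.5 mg/mL) and NADPH (0.5 mg/mL). Viability was measured in the same wells as ATP content by CellTiter-Glo luminescence.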

[10] = p53 small molecule agonists, cell-based qHTS assay: qHTS cell viability counter screen (AID 1963581); further: nearly all actives have a fitted effect of over 45% in size
How it was run: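 In the same plates used for the p53 bla reporter, HCT-116 cells given compounds for 16 h at 37 C received CellTiter-Glo; luminescence was recorded 30 min later at room temperature.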

[11] = p53 small molecule agonists, cell-based qHTS assay (AID 1963582; active means well fitted activation curve with a large enough effect in the signal ratio in the repeat runs, not every such curve was filed as active; the % refers to the signal ratio)
How it was run: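 Compounds are pin-transferred in DMSO onto p53RE-bla cells and incubated 16 h at 37 C. The B/G FRET beta-lactamase substrate is then applied for 2 h at RT and fluorescence recorded.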

[12] = target: 5-hydroxytryptamine receptor 2A (Homo sapiens) (UniProt P28223); test: 5-hydroxytryptamine receptor 2A (HTR2A) small molecule antagonists, cell-based qHTS assay (AID 1963586); further: nearly all actives have a fitted effect of over 45% in size
How it was run: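 Antagonist-mode intracellular calcium assay: DOI (4 nM) added after 5 min compound pre-incubation at room temperature to dye-loaded HTR2A-CHO cells. Fluorescence followed for 3 min, sampled every second.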

[13] = target: 5-hydroxytryptamine receptor 2A (Homo sapiens) (UniProt P28223); test: 5-hydroxytryptamine receptor 2A (HTR2A) small molecule agonists, cell-based qHTS assay (AID 1963587); further: nearly all actives have a fitted effect of over 30% in size
How it was run: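 CHO cells stably expressing human HTR2A, plated 18 h, loaded with calcium dye 1 h at 37 C. Agonist mode: compounds added and intracellular calcium fluorescence recorded kinetically for 2 min at 1 sec intervals.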

[14] = target: Muscarinic acetylcholine receptor M1 (Homo sapiens) (UniProt P11229); test: Cholinergic receptor muscarinic 1 (CHRM1) small molecule antagonists, cell-based qHTS assay (AID 1963588); further: nearly all actives have a fitted effect of over 40% in size
How it was run: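 CHRM1-CHO calcium-flux assay, antagonist mode. Cells were seeded 18 h, dye-loaded 1 h at 37 C and given compound for 5 min at RT, then acetylcholine was added at 50nM. FDSS fluorescence was read 3 min; 15 concentrations, three runs.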

[15] = target: Muscarinic acetylcholine receptor M1 (Homo sapiens) (UniProt P11229); test: Cholinergic receptor muscarinic 1 (CHRM1) small molecule agonists, cell-based qHTS assay (AID 1963589); further: nearly all actives have a fitted effect of over 35% in size
How it was run: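 Each compound was tested at 15 concentrations across three independent runs on dye-loaded CHO cells stably expressing human CHRM1, reading intracellular calcium fluorescence kinetically at 1 sec intervals.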

[16] = cAMP Responsive Elements (CRE) small molecule agonists, cell-based qHTS assay (AID 1963590)
How it was run: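 Cell line: CRE-bla HEK 293T; medium DMEM/10% dialyzed FBS/0.1 mM NEAA/1 mM pyruvate/25 mM HEPES; 3 h compound exposure; beta-lactamase FRET readout after 2 h substrate loading at RT.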

[17] = cAMP Responsive Elements (CRE) small molecule antagonists, cell-based qHTS assay (AID 1963591; active means well fitted inhibition curve with a large enough effect in the signal ratio in the repeat runs, not every such curve was filed as active; the % refers to the signal ratio)
How it was run: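 Inhibition of NKH477-driven (0.25 uM final) CRE-beta-lactamase signal in HEK293T cells, 3 h compound exposure at 37 °C, detected by FRET substrate fluorescence.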

[18] = target: Beta-2 adrenergic receptor (Homo sapiens) (UniProt P07550); test: Adrenergic beta2 receptor (ADRB2) small molecule antagonists, cell-based qHTS assay (AID 1963592); further: series mostly up to about 92 µM; nearly all actives have a fitted effect of over 50% in size
How it was run: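 Cells (CHO, stable ADRB2 overexpression) incubated 18-20hr at 37C; compounds added from DMSO; agonist mix (1nM isoproterenol, 100uM IBMX, 25uM Ro-20-1724) added; 0.5hr RT; d2-cAMP and anti-cAMP-cryptate added; 1hr RT; 665/615 nm read.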

[19] = target: D(2) dopamine receptor (Homo sapiens) (UniProt P14416); test: Dopamine D2 receptor (DRD2) small molecule agonists, cell-based qHTS assay (AID 1963594); further: nearly all actives have a fitted effect of over 35% in size
How it was run: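 HEK293 cells stably expressing human DRD2, pre-treated with PDE inhibitor Ro20-1724 (0.1 mM final) and compound 10 min at room temperature, then stimulated with NKH477 (200nM […]) for 30 min. cAMP read by HTRF (665/620 nm).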

[20] = target: D(2) dopamine receptor (Homo sapiens) (UniProt P14416); test: Dopamine D2 receptor (DRD2) small molecule antagonists, cell-based qHTS assay (AID 1963595; active means well fitted inhibition curve with a large enough effect in the signal ratio in the repeat runs, with a control signal flat; the % refers to the signal ratio)
How it was run: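 HEK293 cells stably expressing DRD2 were preincubated with 0.1 mM Ro20-1724, then with compound for 10 min at room temperature. Cells were stimulated with 200 nM NKH477 plus 12 nM quinpirole for 30 min, and cAMP was read by HTRF.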

Measured: Potency

D(2) dopamine receptor (Homo sapiens), sequence (P14416 whole entry, looked up): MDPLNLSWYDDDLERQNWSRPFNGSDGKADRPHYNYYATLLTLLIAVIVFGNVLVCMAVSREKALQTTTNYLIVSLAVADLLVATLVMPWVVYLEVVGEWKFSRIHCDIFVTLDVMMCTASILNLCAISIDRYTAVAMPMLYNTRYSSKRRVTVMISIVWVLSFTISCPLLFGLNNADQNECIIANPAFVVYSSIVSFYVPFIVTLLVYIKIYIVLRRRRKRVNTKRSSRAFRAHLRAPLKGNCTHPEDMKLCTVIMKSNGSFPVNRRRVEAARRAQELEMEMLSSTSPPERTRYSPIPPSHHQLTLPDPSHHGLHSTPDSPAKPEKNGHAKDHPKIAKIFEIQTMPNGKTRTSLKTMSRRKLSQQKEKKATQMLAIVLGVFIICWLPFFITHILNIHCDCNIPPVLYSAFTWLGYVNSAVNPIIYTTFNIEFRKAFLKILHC
Beta-2 adrenergic receptor (Homo sapiens), sequence (P07550 whole entry, looked up): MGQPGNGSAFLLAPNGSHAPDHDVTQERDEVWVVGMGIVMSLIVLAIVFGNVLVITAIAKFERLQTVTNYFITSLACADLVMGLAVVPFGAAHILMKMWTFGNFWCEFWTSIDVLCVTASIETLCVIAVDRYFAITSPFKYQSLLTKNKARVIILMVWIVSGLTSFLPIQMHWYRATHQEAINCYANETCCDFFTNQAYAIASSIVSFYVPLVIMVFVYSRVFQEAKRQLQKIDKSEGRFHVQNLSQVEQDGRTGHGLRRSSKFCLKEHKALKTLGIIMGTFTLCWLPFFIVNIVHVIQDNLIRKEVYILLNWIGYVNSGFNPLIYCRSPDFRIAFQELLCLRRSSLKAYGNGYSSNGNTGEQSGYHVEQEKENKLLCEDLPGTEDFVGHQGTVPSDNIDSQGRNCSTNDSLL
5-hydroxytryptamine receptor 2A (Homo sapiens), sequence (P28223 whole entry, looked up): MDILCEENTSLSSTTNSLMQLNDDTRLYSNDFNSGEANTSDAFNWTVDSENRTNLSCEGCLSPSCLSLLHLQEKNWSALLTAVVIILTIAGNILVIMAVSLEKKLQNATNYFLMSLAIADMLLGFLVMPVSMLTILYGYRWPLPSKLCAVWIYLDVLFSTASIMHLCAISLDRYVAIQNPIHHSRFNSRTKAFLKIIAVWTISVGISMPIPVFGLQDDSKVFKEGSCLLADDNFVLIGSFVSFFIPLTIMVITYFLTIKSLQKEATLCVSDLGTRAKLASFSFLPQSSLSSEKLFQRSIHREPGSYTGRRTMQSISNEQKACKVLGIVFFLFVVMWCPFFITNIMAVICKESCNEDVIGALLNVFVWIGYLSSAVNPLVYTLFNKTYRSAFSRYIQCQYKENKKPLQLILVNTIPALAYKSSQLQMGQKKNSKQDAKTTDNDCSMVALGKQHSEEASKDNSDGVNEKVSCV
KiSS-1 receptor (Homo sapiens), sequence (Q969F8 whole entry, looked up): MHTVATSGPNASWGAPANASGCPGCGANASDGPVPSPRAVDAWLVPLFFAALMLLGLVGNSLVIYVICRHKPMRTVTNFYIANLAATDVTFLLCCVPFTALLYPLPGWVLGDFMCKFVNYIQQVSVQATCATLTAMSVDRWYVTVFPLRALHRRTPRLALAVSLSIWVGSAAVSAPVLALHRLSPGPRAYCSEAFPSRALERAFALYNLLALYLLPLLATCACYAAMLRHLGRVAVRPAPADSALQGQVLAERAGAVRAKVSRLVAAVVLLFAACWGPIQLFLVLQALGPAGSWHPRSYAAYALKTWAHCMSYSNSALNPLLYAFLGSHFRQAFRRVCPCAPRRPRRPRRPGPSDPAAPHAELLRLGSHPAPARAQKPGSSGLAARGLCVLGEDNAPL
Muscarinic acetylcholine receptor M1 (Homo sapiens), sequence (P11229 whole entry, looked up): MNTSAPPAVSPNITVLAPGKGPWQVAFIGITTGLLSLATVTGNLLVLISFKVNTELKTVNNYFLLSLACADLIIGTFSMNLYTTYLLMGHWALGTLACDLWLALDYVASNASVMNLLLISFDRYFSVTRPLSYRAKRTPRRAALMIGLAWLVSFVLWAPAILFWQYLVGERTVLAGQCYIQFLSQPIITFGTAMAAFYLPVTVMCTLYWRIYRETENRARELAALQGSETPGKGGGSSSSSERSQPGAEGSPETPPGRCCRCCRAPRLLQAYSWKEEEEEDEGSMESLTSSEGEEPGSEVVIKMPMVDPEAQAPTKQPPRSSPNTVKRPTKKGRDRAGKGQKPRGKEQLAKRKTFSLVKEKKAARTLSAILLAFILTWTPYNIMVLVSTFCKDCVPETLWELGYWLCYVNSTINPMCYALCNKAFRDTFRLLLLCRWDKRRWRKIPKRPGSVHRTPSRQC
Gonadotropin-releasing hormone receptor (Homo sapiens), sequence (P30968 whole entry, looked up): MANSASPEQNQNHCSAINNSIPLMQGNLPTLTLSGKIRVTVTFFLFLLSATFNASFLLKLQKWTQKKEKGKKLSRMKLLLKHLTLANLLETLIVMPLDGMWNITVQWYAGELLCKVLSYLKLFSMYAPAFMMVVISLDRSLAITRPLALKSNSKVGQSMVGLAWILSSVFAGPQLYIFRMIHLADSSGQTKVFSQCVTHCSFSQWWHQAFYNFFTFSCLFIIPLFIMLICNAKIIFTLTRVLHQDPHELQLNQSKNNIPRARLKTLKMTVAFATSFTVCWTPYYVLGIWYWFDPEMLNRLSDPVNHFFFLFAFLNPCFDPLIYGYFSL

N#CC1(c2ccc(F)cc2)CCC(=O)CC1
inactive: [1] | [2] | [3] | [4] | [5] | [6] | [7] | [8] | [9] | [10] | [11] | [12] | [13] | [14] | [15] | [16] | [17] | [18] | [19] | [20]

O=C(CCNNC(=O)c1ccncc1)NCc1ccccc1
inactive: [1] | [2] | [3] | [4] | [5] | [6] | [7] | [8] | [9] | [10] | [11] | [12] | [13] | [14] | [15] | [16] | [17] | [18] | [19]

CC(=O)c1cc2ccccc2s1
inactive: [1] | [2] | [3] | [4] | [5] | [6] | [7] | [8] | [9] | [10] | [11] | [12] | [13] | [14] | [15] | [16] | [17] | [18] | [20]

CC1=C(O)C(=O)C(C)O1 (stereo not given)
inactive: [1] | [2] | [3] | [4] | [5] | [6] | [7] | [8] | [9] | [10] | [11] | [12] | [13] | [14] | [15] | [16] | [17] | [18] | [20]

O=C1CCC(=O)O1
inactive: [1] | [2] | [3] | [4] | [5] | [6] | [7] | [8] | [9] | [10] | [11] | [12] | [13] | [14] | [15] | [16] | [17] | [18] | [20]

CC(C)CCOCCC(C)C
inactive: [1] | [2] | [3] | [4] | [5] | [6] | [7] | [8] | [9] | [10] | [11] | [12] | [13] | [14] | [15] | [16] | [17] | [18] | [19] | [20]

CC(C)(c1cc(Br)c(OCC(Br)CBr)c(Br)c1)c1cc(Br)c(OCC(Br)CBr)c(Br)c1 (stereo not given)
inactive: [1] | [2] | [3] | [4] | [5] | [6] | [7] | [8] | [9] | [10] | [11] | [12] | [13] | [14] | [15] | [16] | [17] | [18] | [19] | [20]

C1COC1
inactive: [1] | [2] | [3] | [4] | [5] | [6] | [7] | [8] | [9] | [10] | [11] | [12] | [13] | [14] | [15] | [16] | [17] | [18] | [19] | [20]

CC/C=C\CCOC(=O)CC
inactive: [1] | [2] | [3] | [4] | [5] | [6] | [7] | [8] | [9] | [10] | [11] | [12] | [13] | [14] | [15] | [16] | [17] | [18] | [20]

Cc1ccc2n[nH]nc2c1
inactive: [1] | [2] | [3] | [4] | [5] | [6] | [7] | [8] | [9] | [10] | [11] | [12] | [13] | [14] | [15] | [16] | [17] | [18] | [19] | [20]

Cc1ccc(N=Nc2c(O)ccc3ccccc23)c(C)c1
inactive: [1] | [3] | [4] | [5] | [6] | [7] | [8] | [9] | [10] | [11] | [12] | [13] | [14] | [15] | [16] | [17] | [18] | [19] | [20]
active: [2] 2660 nM

NC(=O)Nc1ccc(Cl)cc1
inactive: [1] | [2] | [3] | [4] | [5] | [6] | [7] | [8] | [9] | [10] | [11] | [12] | [13] | [14] | [15] | [16] | [17] | [18] | [19] | [20]

O=S(=O)(O)CCCN1CCOCC1
inactive: [1] | [2] | [3] | [4] | [5] | [6] | [7] | [8] | [9] | [10] | [11] | [12] | [13] | [14] | [15] | [16] | [17] | [18] | [19] | [20]

Nc1cc([N+](=O)[O-])ccc1Cl
inactive: [1] | [2] | [3] | [4] | [5] | [6] | [7] | [8] | [9] | [10] | [11] | [12] | [13] | [14] | [15] | [16] | [17] | [18] | [19] | [20]
